The sample as a whole holds a higher share of hits than the screen did.
Vaccinia Venus: vaccinia inhibition (Venus reporter); Vaccinia virus Venus reporter expression, fluorescence; Potency, µM (series often up to 36.5 µM), for inactives: at the top dose activity change, negative = inhibition, hits mostly inhibitors; 0.46% of 330,000 active; calls by dose curve; tested in A549 cells; also: potency is read from the fitted curve at half-maximal effect; % is scaled to controls: 0 for no effect and ±100 for the full control effect; nearly all actives have a fitted effect of over 30% in size
VACV mCherry inh: vaccinia inhibition (mCherry reporter); Vaccinia virus mCherry reporter infection, fluorescence; Potency, µM (highest dose often 36.5 µM), for the others: at the top dose activity change, negative = inhibition, actives largely listed as inhibitors; 0.63% of 310,000 active; calls by dose curve; tested in A549 cells; also: potency is read from the fitted curve at half-maximal effect; % is scaled to controls: 0 for no effect and ±100 for the full control effect; nearly all actives have a fitted effect of over 35% in size
CHX counter: affects cycloheximide protein synthesis inhibition readout, counter-screen | cell reporter, cycloheximide protein synthesis inhibition counterscreen | max response, % | 12% of 300,000 active; in the data active = max response mostly above about 13%, no sharp cut-off; inactive = mostly below about 14%; also: read at 38.3 µM for the half of the compounds with a filed dose; 0% is about no effect
Shiga inhibitor: Shiga toxin inhibition | Vero cells, Shiga toxin protein synthesis inhibition reporter | inhibition, % at 38.7 µM | 9.2% of 290,000 active | AID 2315; in the data active = inhibition mostly above about 28%, no sharp cut-off; inactive = mostly below about 43%; also: 0% is about no effect
LASV entry inh: blocks Lassa virus binding to or entry into cells. Lassa virus pseudotype entry inhibition, cell reporter. Potency, µM (series often up to 37.9 µM), without a hit: at the top dose activity change, negative = inhibition, most hits filed as inhibitors. 1.2% of 300,000 active; calls by dose curve; tested in HEK293 cells; also: potency is read from the fitted curve at half-maximal effect; % is scaled to controls: 0 for no effect and ±100 for the full control effect; nearly all actives have a fitted effect of over 50% in size
MARV entry inh: blocks Marburg virus binding to or entry into cells. 1.8% of 300,000 active. Potency, µM (top dose mostly 37.8 µM), for inactives: at the highest dose activity change, negative = inhibition, actives largely listed as inhibitors. Marburg virus pseudotyped entry inhibition, cell reporter. AID 540276; calls by dose curve; tested in HEK293 cells; also: potency is read from the fitted curve at half-maximal effect; % is scaled to controls: 0 for no effect and ±100 for the full control effect
* = called active by the depositor; i = inactive; ? = inconclusive; / = not tested or not shown; + = active, no number; ! = not active in a repeat; [ ] = dose if it differs, or a comment.

SMILES | Vaccinia Venus | VACV mCherry inh | CHX counter | Shiga inhibitor | LASV entry inh | MARV entry inh
Cc1cccc(C(=O)NCCNC(=O)c2cccc(C)c2)c1 | -24% | i | -1 | -10 | ? | -41%
CC[C@H](C)[C@@H](C(=O)N1CCNCC1)n1cc([C@@H](N)CO)nn1 | 1% | i | -2 | -4 | / | /
Cc1ccc(NC(=O)C2CCCCC2)cc1C | -10% | -5% | / | / | / | /
Cc1cccc(N2CCN(C(=O)c3nn(C)c4c3CSc3ccccc3-4)CC2C)c1 (configuration not stated) | -10% | -4% | / | / | 0%[46.1 µM] | 17%[46.1 µM]
COc1ccc(C(=O)NN/C(C)=C/C(=O)C(F)(F)C(F)(F)C(F)(F)F)cc1 | -5% | -12% | 22* | 44* | -7% | ?
COc1ccc(C(=O)/C(=C\c2sccc2C)c2nc3ccccc3o2)cc1 | / | / | 19* | 49 | 11% | 8%
COc1ccc(-c2ccc3ccccc3n2)cc1 | -5% | 0% | 41* | 71* | ? | ?
Cc1cccnc1NC1OC(=O)c2ccccc21 (configuration not stated) | 0% | -9% | 1 | -24 | 22% | ?
Cc1ccccc1-c1cc(C(=O)Nc2sc(C)c(C)c2C(N)=O)c2ccccc2n1 | -33% | / | -4 | -16 | 16µM* | ?
O=S(=O)(NCC(c1ccco1)S(=O)(=O)c1ccccc1)c1cc(F)ccc1F (configuration not stated) | -14% | -17% | / | / | 1%[46.1 µM] | /
CCCC#Cc1ccc2c(c1)COc1c3ccccc3nn1-2 | -20% | ? | / | / | / | /
COc1ccc(C(=O)N2CCOC2CNC(=O)C(=O)NCc2ccccc2Cl)cc1 (configuration not stated) | -10% | -2% | -5 | -7 | 13% | 11%
Brc1ccccc1-c1nnc(-c2cccnc2)o1 | / | / | 30* | 49* | 4% | 13%
COc1ccc(Nc2c(-c3ccc(C)o3)nc3ccc(Cl)cn23)cc1 | 2% | -2% | / | / | ? | -1%[46.1 µM]
Cc1cc(NC(=O)c2ccc3nccnc3c2)ccc1Br | -10% | -1% | / | / | -25% | ?
CCN(Cc1ccncc1)C(=O)CCc1nnc(CCC2CCCCC2)o1 | -18% | i | 23* | 39* | 6%[46.1 µM] | 1%[46.1 µM]
CC1(C)O[C@@H]2C[C@H]3[C@@H]4CCC5=CC(=O)CC[C@]5(C)[C@@]4(F)[C@@H](O)C[C@]3(C)[C@]2(C(=O)CCl)O1 | -14% | i | / | / | / | /
Cn1nnnc1SCC(=O)N1CCCc2ccccc21 | -7% | -10% | -3 | -3 | -9% | -16%
C=C(C)C(=O)Oc1ccc(N=Nc2ccc(C)cc2)ccc1=O | -23% | -27% | / | / | ? | ?
S=C(Nc1ccc(Br)cc1)N1CCCC1 | -15% | -13% | 27* | 24 | 3% | 17%
N=C1C(c2nc3ccccc3s2)=C(O)CN1Cc1ccco1 | -21% | ? | 26* | 67* | 18% | ?
O=C1c2ccccc2C(=O)N1CC(O)COc1ccccc1Cl (configuration not stated) | / | / | 45* | 91* | / | /
COc1ccc(C2c3c(ncn(CCN4CCOCC4)c3=N)Oc3ccc4ccccc4c32)cc1OC (configuration not stated) | -15% | i | -2 | -25 | ? | 10µM*
COc1cccc(/C=C(\C#N)c2nc3ccccc3[nH]2)c1OCC(=O)O | / | / | 31* | 67* | / | /
Cc1ccccc1N=C1C(=O)Nc2ccccc21 | 4% | -17% | / | / | 30% | -5%
SMILES | Vaccinia Venus | VACV mCherry inh | CHX counter | Shiga inhibitor | LASV entry inh | MARV entry inh
O=C(NNC(=S)Nc1ccc(Br)cc1)c1ccccc1Br | -17% | -22% | 11 | 72 | ? | 2%
Cc1occc1C(=O)Nc1ccc2ccccc2c1 | -20% | i | 43* | 113* | ? | ?
Cc1ccc(C(=O)N/N=C\c2sccc2C)cn1 | / | / | 34* | 73* | / | /
Cc1cc(C)cc(N(C(=O)CCC(=O)Nc2cc(C)on2)C(C(=O)NC2CCCC2)c2ccco2)c1 (configuration not stated) | -15% | i | -7 | 12 | ? | 11µM*
Cc1occc1-c1nnc(SCC(=O)N2CCc3ccccc32)o1 | -11% | i | 1 | 42 | -1% | 3%
CCOc1ccccc1NC(=O)[C@@H](NC(=O)c1cccc(S(=O)(=O)N2CCOCC2)c1)C(C)C | -10% | i | 2 | 27 | 7%[46.1 µM] | 20%[46.1 µM]
O=C(NCCC1=CCCCC1)c1ccc(F)cc1 | -19% | i | 39* | + | 10µM* | ?
CC(=Nc1ccc(C)cc1)c1sc2ccccc2c1O | -17% | -9% | 35* | 92* | ? | ?
COc1ccc2c(OC)cc(-c3ccccc3)nc2c1 | -15% | -2% | -1 | 12 | 0% | -12%
Cc1ccc(C(=O)O)cc1NC(=O)C1CCN(S(=O)(=O)c2ccc3c(c2)OCCO3)CC1 | -10% | -1% | / | / | 4%[46.1 µM] | -7%[46.1 µM]
CC1CCN(c2ccc(-c3cccc(NC(=O)c4ccco4)c3)nn2)CC1 | -17% | -28% | / | / | 2.5µM* | 7.9µM*
Cc1ccc(NC(=O)N2CCC(CN3CCCCCC3)CC2)c(Cl)c1 | -8% | -10% | / | / | -1%[46.1 µM] | /
CC(=O)Nc1sc(N/N=C/c2ccc(O)cc2)nc1-c1ccc(C)cc1 | / | / | 11 | 15 | / | /
CN(C)c1oc(/C=C/c2ccccc2)nc1C#N | -15% | -16% | 44* | 48* | -23% | ?
COc1ccc(C(=O)Nc2ccc3ccccc3c2)cc1 | / | / | 7 | -24 | / | /
Cc1ccsc1/C=N/N1CCN(c2ccccc2)CC1 | / | / | 71* | 60* | ? | 3%
NC(=O)c1sc2nc(-c3cccs3)ccc2c1N | / | / | 49* | 64* | / | /
COc1ccccc1NC(=O)C(=O)NCC(c1cccnc1)N1CCc2ccccc2C1 (configuration not stated) | -17% | -17% | / | / | 12%[46.1 µM] | /
COc1cc(C(=O)Nc2ccc(-c3nnc(-c4ccco4)o3)cc2)cc(OC)c1OC | / | / | 21 | 19 | 8% | ?
C(=N\Nc1ccccn1)/c1cccnc1 | / | / | 24* | / | / | /
N#CCOc1ccc2oc(-c3ccco3)cc(=O)c2c1 | / | / | 11 | 19 | / | /
COc1ccccc1NC(=O)C(=O)/C=C(\O)c1ccccc1 | -20% | i | 48* | 64* | -11% | ?
COc1cc(NS(=O)(=O)c2ccc(-c3ccc(=O)[nH]n3)o2)cc(OC)c1OC | -7% | i | -2 | -11 | 1%[46.1 µM] | 11%[46.1 µM]
CCOC(=O)c1sc(=NC(=O)c2cc(OC)c(OC)c(OC)c2)n(C)c1C | -3% | i | 0 | -12 | -15% | 5%
Cc1ccc(NCc2nnc(SCC(=O)Nc3ccccc3)n2CC2CCCO2)c(C)c1 (configuration not stated) | / | / | 33* | 48 | 1% | 0%
CCOC(=O)c1ccc(CN(Cc2ccccc2)S(=O)(=O)c2ccc(C)cc2)cc1 | -1% | -12% | / | / | 11µM* | /
